# Test results reported in PubChem BioAssay (Tox21).
# A number with no mark means an inactive call. The source made the active and inactive calls. Calls come from the whole dose curve; as a rule, active = well fitted inhibition curve with a large enough effect in the repeat runs (not every such curve was filed as active); inconclusive = weak or mixed curves; inactive = flat fitted curve, though single readings scatter. Positions of bridges follow the written chain, without caps; N, C: chain ends. Non-standard residues stand in square brackets, D forms with d. Residues, ends and D or L forms follow the SMILES beside them. hArg = N=C(N)NCCCC[C@H](N)C(=O)O; Mpa = O=C(O)CCS
# Biological target: Thyrotropin-releasing hormone receptor (Homo sapiens) (UniProt P34981)
# Sequence (P34981 whole entry, looked up): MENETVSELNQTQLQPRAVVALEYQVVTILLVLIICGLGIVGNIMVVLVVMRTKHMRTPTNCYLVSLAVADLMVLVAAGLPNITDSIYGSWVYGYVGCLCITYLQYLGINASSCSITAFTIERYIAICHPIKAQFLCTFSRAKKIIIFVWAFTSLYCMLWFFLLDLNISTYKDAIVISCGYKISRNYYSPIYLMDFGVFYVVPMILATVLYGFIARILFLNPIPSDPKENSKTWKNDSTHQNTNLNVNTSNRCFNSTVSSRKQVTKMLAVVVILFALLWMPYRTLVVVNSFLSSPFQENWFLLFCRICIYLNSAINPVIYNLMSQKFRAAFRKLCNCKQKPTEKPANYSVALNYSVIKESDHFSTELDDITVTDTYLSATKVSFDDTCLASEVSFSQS
# Experiment: qHTS assay to identify small molecule antagonists of the thyrotropin-releasing hormone receptor (TRHR) signaling pathway (AID 1346877)
# Conditions: TRHR-HEK293, TRH-induced calcium fluorescence, antagonist mode; series mostly up to 51.3 µM
# Excerpt: National Center for Advancing Translational Sciences [NCATS]
# NIH Chemical Genomics Center [NCGC]
# U.S. Environmental Protection Agency [EPA]
# National Institutes of Environmental Health Sciences [NIEHS]
# National Toxicology Program [NTP]
# U.S. Food and Drug Administration [FDA]
# Thyrotropin-releasing hormone (TRH) receptor (TRHR) is a G-protein-coupled receptor which binds the tripeptide thyrotropin releasing hormone. TRHR is found in the brain and, when bound by TRH, acts (through phospholipase C) to increase intracellular inositol trisphosphate. It plays a crucial role in the anterior pituitary where it controls the synthesis and secretion of thyroid stimulating hormone and prolactin. The TRHR-Hek293 assay is a cell-based assay, and it has the potential to screen G protein-coupled receptors. A compound/drug can either activate (agonist) or suppress (antagonist) GPCRs that can be monitored by levels of intracellular calcium. In this assay, the Tox21 10K compound library was screened to identify potential TRHR antagonists.
# Tox21 Assay Protocol Summary:
# The TRHR-Hek293 cells were dispensed at 1500cells/4uL/well in 1536-well black-clear bottom plates using a Multidrop dispenser. After the assay plates were incubated at a 37 C/5% CO2 incubator for 18 hours, 4 uL of Dye-Loading Solution was added to each well. The plates were incubated at 37 C for 2 hours. For agonist mode, 23 nL of compounds dissolved in DMSO, positive controls or DMSO only was transferred to the assay plate by a pin tool. The fluorescence intensity in the plates was measured using FDSS 7000EX kinetic plate reader for 3 min at 1 sec intervals. For antagonist mode, 23 nL of compounds dissolved in DMSO, positive controls or DMSO only was transferred to the assay plate by a pin tool. After 5 min incubation at room temperature, 1 uL of TRH was added on the top of the cell/compound mixtures to achieve a final agonist concentration of 1 nM. The fluorescence intensity in the plates was measured using FDSS 7000EX kinetic plate reader for 3 min at 1 sec intervals. Each test compound was measured at 15 concentrations and in triplicates.
# % is set by controls: 0 for no effect and ±100 for the full control effect.
Structure (SMILES),outcome,"activity, negative = inhibition"
NCCOCCN,inactive,
CCOC(=O)CC1(C)OCC(C)O1 (stereo not given),inactive,
C/C(CC(C)C)=N\O,inactive,
CC(O)CC(C)O (stereo not given),inactive,
OCC(O)CN1CCN(c2ccccc2)CC1 (stereo not given),inactive,
C/C=C(\C)C(=O)OCCc1ccccc1,inactive,
O=Cc1cc2ccccc2o1,inactive,
COc1nc(N)nc2nc[nH]c12,inactive,
CC(=O)CC(=O)OC(C)(C)C,inactive,
CCCCCCCCCCOC(C)=O,inactive,
OC[C@H]1O[C@@H](O[C@@H]2[C@@H](CO)O[C@](O)(CO)[C@H]2O)[C@H](O)[C@@H](O)[C@H]1O,inactive,
CCOc1cccc(N)c1,inactive,
Cc1ccc(C(=O)O)cc1[N+](=O)[O-],inactive,
COC(C)(OC)OC,inactive,
CC(C)OC(=O)CCC(=O)OC(C)C,inactive,
O=C1CCCCO1,inactive,
CC(C)C[C@@H]1[C@H](c2ccccc2)OC(=O)N1CCCN1CCCCCC1,inactive,
O=C[O][Al]([O]C=O)[O]C=O,inactive,
COc1cc2c(cc1OC)C(=O)C(CC1CCN(Cc3ccccc3)CC1)C2 (stereo not given),inactive,
Cn1nnc2c(C(N)=O)ncn2c1=O,inactive,

Structure (SMILES),outcome,"activity, negative = inhibition"
NCc1ccc(S(N)(=O)=O)cc1,inactive,
CCO,inactive,
CC(=O)OCC(=O)Nc1cc(C#N)cc(NC(=O)COC(C)=O)c1Cl,inactive,
CC(C)Cn1cnc2c1c(=O)n(C)c(=O)n2C,inactive,
NC(=O)[C@@H]1CSSCCC(=O)N[C@@H](CCCCN=C(N)N)C(=O)NCC(=O)N[C@@H](CC(=O)O)C(=O)N[C@@H](Cc2c[nH]c3ccccc23)C(=O)N2CCC[C@H]2C(=O)N1 ([Mpa][hArg]GDWPC-NH2; disulfide 1-7),inactive,
Cc1c(N)cccc1Cl,inactive,
COC(=O)/C=C\C(=O)O,inactive,
COP(=O)(O)OP(=O)(O)OC,inactive,
Cc1c(NC(=O)c2cccnc2)c(=O)n(-c2ccccc2)n1C,inactive,
O=C(Cn1ccnc1[N+](=O)[O-])NCc1ccccc1,inactive,
C=CC/C=C/C,inactive,
OCCN1CCOCC1,inactive,
CC1=C(O)C(=O)C(C)O1 (stereo not given),inactive,
C=CCOC(=O)CCCCCC,inactive,
CC(S)C(C)S (stereo not given),inactive,
CCOc1ccccc1OCC1CNCCO1 (stereo not given),inactive,
O=C(O)c1cc2ccccc2nc1C(=O)O,inactive,
CCCCCCCCCCCCCCCCCCOCCO,,2.83% [at 10.5 µM]
CC(=O)C1C(=O)C=C(C)OC1=O (stereo not given),inactive,
CC1(C)O[C@H]2CC(=O)OC[C@]23[C@H]2CC[C@@]4(C)[C@H](c5ccoc5)OC(=O)[C@H]5O[C@]54[C@]2(C)C(=O)C[C@@H]13,inactive,
